Assay [1] relates to DLD1. Briefly: cell viability (CellTiter-Glo) relative to plate median (fraction of plate median); higher = more viable cells. The settings on record: 5 µM; treatment time 24 h; reporter: 7TFP. An outline of the steps: (§1)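 On parallel plates, a Tecan F500 reader recorded either firefly luciferase or CellTiterGlo luminescence. The plates held colorectal cancer cells stably transduced with lentiviral TCF/Wnt firefly luciferase reporters (7TFP or TCF4/Wnt), seeded in 384-well format and treated 24 h later with library compounds at a final 5 µM for 24 h. Per-well signals were normalised to the plate median (webcellHTS2, additive, no log transformation), and two independent replicates were averaged.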
Background: ATP-based viability assays read luminescence as a measure of living cells.

In assay [2] the test system is HCT116. The assay is described as above. Particulars: 5 µM; treatment time 24 h; reporter: TCF4/Wnt. The gist of the method: as §1
The test system of assay [3] is SW480. The description is as above. Particulars: 5 µM; treatment time 24 h; reporter: 7TFP. An outline of the steps:
as §1

The test system of assay [4] is DLD1. In words: TCF/Wnt firefly luciferase reporter signal relative to plate median (fraction of plate median); higher = higher Wnt reporter signal. The settings on record: 5 µM; treatment time 24 h; reporter: 7TFP. The gist of the method: as §1
The test system of assay [5] is SW480. The assay is described as above. Particulars: 5 µM; treatment time 24 h; reporter: 7TFP. The gist of the method:
as §1

± gives the standard deviation of the averaged measurements.

For the compound `CCCCCCCCCCCCCCCCCCOCC(O)CO` (stereo not given), the cell viability in assay [1] amounted to 0.991 ± 0.084; in assay [2], 0.989 ± 0.073; in assay [3] it was 1.02 ± 0.021. The “TCF/Wnt firefly luciferase reporter signal” value in assay [4] was 1.035 ± 0.0071; in assay [5], 1.01 ± 0.09.

On to `COc1ccc2cc([C@H](C)CO)ccc2c1`, for which the figures for the cell viability in assay [1], in assay [2] and in assay [3] were 0.939 ± 0.0028, 0.862 ± 0.17 and 0.9375 ± 0.0021, respectively. Besides, the entries for the “TCF/Wnt firefly luciferase reporter signal” value in assay [4] and in assay [5] were 1.11 ± 0.035 and 1.04 ± 0.05, respectively.

On to `COc1c2c(c(O)c3c4c(c(C)cc13)C1OC3(C(OC)OC)OC1C(O[C@H]1C[C@@H](O)[C@@](O)(C(C)=O)[C@H](C)O1)(O4)C3(O)CO)C(=O)C(O)CC2O[C@H]1C[C@@](C)(O)[C@H](OC(C)=O)[C@H](C)O1` (stereo not given in full) [Trioxacarcin B], for which the cell viability in assay [1] is 1.09 ± 0.29; in assay [2], 1.11 ± 0.014; in assay [3] it was 1.06. The “TCF/Wnt firefly luciferase reporter signal” value in assay [4] is 0.739 ± 0.21; in assay [5] it was 0.893 ± 0.14.

Take `O=C(COc1ccc(Cl)cc1)N1CCN(Cc2ccc3c(c2)OCO3)CC1`: the cell viability in assay [1] was 0.9755 ± 0.0064; in assay [2] it was 0.893 ± 0.03; in assay [3], 1.035 ± 0.0071. Moreover, the figures for the “TCF/Wnt firefly luciferase reporter signal” value in assay [4] and in assay [5] were 0.865 ± 0.18 and 0.921 ± 0.018, respectively.

For the compound `CCOc1ccc2nc3cc(N)ccc3c(N)c2c1`, the cell viability worked out at 1.02 ± 0.11 in assay [1], 1.02 ± 0.074 in assay [2] and 0.999 ± 0.016 in assay [3]. The “TCF/Wnt firefly luciferase reporter signal” value in assay [4] came out at 1.1 ± 0.085; in assay [5], 0.925 ± 0.013.

`NC1=NCCN1CC(=O)O`: the figures for the cell viability in assay [1], in assay [2] and in assay [3] were 0.897 ± 0.036, 1.03 ± 0.072 and 0.976 ± 0.0014, respectively. Moreover, the “TCF/Wnt firefly luciferase reporter signal” value in assay [4] stood at 1.06 ± 0.094; in assay [5] it was 0.985 ± 0.016.

In the case of `CC(C)C1=CC2=CC[C@@H]3[C@](C)(CCC[C@@]3(C)C(=O)O)[C@H]2CC1`, the figures for the cell viability in assay [1], in assay [2] and in assay [3] were 0.967 ± 0.09, 0.97 ± 0.013 and 0.897 ± 0.012, respectively. Besides, the entries for the “TCF/Wnt firefly luciferase reporter signal” value in assay [4] and in assay [5] were 1.1 ± 0.11 and 0.912 ± 0.09, respectively.

As for `CCC(CCC(C)C1CCC2C3CCC4CC(O)CCC4(C)C3CCC12C)C(C)C` (stereo not given), the cell viability in assay [1] worked out at 1.11 ± 0.057; in assay [2] it was 1.06 ± 0.021; in assay [3], 1.06 ± 0.021. Moreover, the “TCF/Wnt firefly luciferase reporter signal” value in assay [4] was found to be 1.23 ± 0.078; in assay [5], 1.01 ± 0.015.

Take `COC1=C(OC)C(=O)C(C/C=C(\C)CC/C=C(\C)CC/C=C(\C)CC/C=C(/C)CC/C=C(\C)CC/C=C(\C)CC/C=C(\C)CC/C=C(\C)CC/C=C(\C)CCC=C(C)C)=C(C)C1=O`: the figures for the cell viability in assay [1], in assay [2] and in assay [3] were 1.02 ± 0.035, 0.993 ± 0.067 and 1.115 ± 0.0071, respectively. In addition, the “TCF/Wnt firefly luciferase reporter signal” value is 0.98 ± 0.057 in assay [4] and 0.923 ± 0.15 in assay [5].

Consider `OCCOCCN1CCN(C2=Nc3ccccc3Sc3ccccc32)CC1`, for which the cell viability in assay [1] was determined as 1.05 ± 0.094; in assay [2], 1 ± 0.15; in assay [3], 0.991 ± 0.013. The “TCF/Wnt firefly luciferase reporter signal” value in assay [4] came out at 1.03 ± 0.028; in assay [5] it was 1.08 ± 0.014.

For the compound `CC(=O)NCCc1ccc(O)cc1` [N-Acetyl-tyramine], the results for the cell viability in assay [1], in assay [2] and in assay [3] were 0.951 ± 0.017, 0.985 ± 0.092 and 0.991 ± 0.0071, respectively. In addition, the figures for the “TCF/Wnt firefly luciferase reporter signal” value in assay [4] and in assay [5] were 1.13 ± 0.042 and 1.05 ± 0.035, respectively.

For the compound `O=c1c2ccccc2oc2ccccc12`, the figures for the cell viability in assay [1], in assay [2] and in assay [3] were 0.986 ± 0.016, 0.98 ± 0.043 and 0.98 ± 0.029, respectively. Moreover, the “TCF/Wnt firefly luciferase reporter signal” value turned out to be 0.985 ± 0.036 in assay [4] and 0.916 ± 0.03 in assay [5].

Take `CC(=O)NS(=O)(=O)c1ccc(NC(=O)c2ccccc2C(=O)O)cc1`: the cell viability in assay [1] came to 0.946 ± 0.047; in assay [2], 0.905 ± 0.13; in assay [3], 0.93 ± 0.035. Further, the entries for the “TCF/Wnt firefly luciferase reporter signal” value in assay [4] and in assay [5] were 1.04 ± 0.057 and 1.1 ± 0.042, respectively.

For `O=C(O)C1(C(=O)O)CCC1.[NH2-].[NH2-].[Pt+2]`, the cell viability in assay [1] turned out to be 1.02 ± 0.059; in assay [2], 1.08 ± 0.15; in assay [3] it was 0.97 ± 0.028. Besides, the “TCF/Wnt firefly luciferase reporter signal” value is 1.15 ± 0.099 in assay [4] and 1 ± 0.039 in assay [5].

For the compound `CCCCC(=O)O[C@]1(C(=O)CO)CC[C@H]2[C@@H]3CCC4=CC(=O)CC[C@]4(C)[C@H]3[C@@H](O)C[C@@]21C`, the cell viability in assay [1] came to 0.981 ± 0.084; in assay [2], 1.02 ± 0.11; in assay [3], 0.96 ± 0.013. The “TCF/Wnt firefly luciferase reporter signal” value in assay [4] came out at 1.02 ± 0.11; in assay [5], 0.997 ± 0.061.

These data come from the supplement of paper PMC6522484.
